Compound activity as filed in PubChem.
In the library only some 9.2% were active in any assay of this set; here they are far more common.
FLuc counter – qHTS profiling assay for firefly luciferase inhibitor/activator using purifed enzyme and Km concentrations of substrates (counterscreen for miR-21 project) | AID 588342, 2011 | purified FLuc, Km substrates, luminescence inhibition | 360,000 compounds, 6.9% hits | Potency, µM (highest dose often 57.5 µM), for inactives: at the highest dose activity change, negative = inhibition, hits mostly inhibitors;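 also: plate controls were vehicle for no effect and reference inhibitor for full effect; nearly all actives have a fitted effect of over 55% in size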
Target sequence (P08659 whole entry, looked up): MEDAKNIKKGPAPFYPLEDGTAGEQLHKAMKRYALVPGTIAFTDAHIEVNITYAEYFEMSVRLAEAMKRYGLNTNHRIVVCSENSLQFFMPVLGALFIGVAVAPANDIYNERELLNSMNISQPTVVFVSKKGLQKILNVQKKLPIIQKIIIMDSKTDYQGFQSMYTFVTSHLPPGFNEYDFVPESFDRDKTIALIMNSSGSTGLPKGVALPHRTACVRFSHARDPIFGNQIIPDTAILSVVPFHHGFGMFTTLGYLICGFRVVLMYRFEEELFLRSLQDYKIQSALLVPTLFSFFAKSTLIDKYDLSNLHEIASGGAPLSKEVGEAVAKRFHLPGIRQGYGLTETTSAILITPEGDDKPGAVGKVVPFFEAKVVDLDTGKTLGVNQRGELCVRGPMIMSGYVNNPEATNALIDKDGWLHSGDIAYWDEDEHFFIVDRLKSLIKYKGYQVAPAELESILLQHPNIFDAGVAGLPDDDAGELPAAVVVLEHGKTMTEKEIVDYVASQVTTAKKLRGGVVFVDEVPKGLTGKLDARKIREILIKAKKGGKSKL
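Purified P. pyralis luciferase, 10 nM final, with Km-level 10 uM D-luciferin and 10 uM ATP in 50 mM Tris acetate pH 7.5, 10 mM Mg acetate, 0.01% Tween-20, 0.05% BSA; 6-point qHTS titration about 60 µM downward; luminescence read.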
NPC1 prom act – qHTS Assay for NPC1 Promoter Activators; AID 485313, 2010; 320,000 compounds, 2.4% hits; Huh7 NPC1 promoter luciferase reporter, 24 h; Potency, µM (highest dose often 9.22 µM), for the others: at the top dose activation, most hits filed as activators; also: % of control where 0% means no effect; nearly all actives have a fitted effect of over 60% in size
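Cells: Huh7 expressing luciferase under the NPC1 promoter, 1500/well. Seeded 2 h, compound added, incubated 24 h at 37 °C. Luciferase reagent, 10 min ambient, then luminescence.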
Rab9 promoter act – qHTS Assay for Rab9 Promoter Activators; Huh7 Rab9 promoter-luciferase reporter, luminescence, 24 h; AID 485297, 2010; Potency, µM (titrated, usually from 9.22 µM), for the others: at the top dose activation, negative = inhibition, usual class: activators; 320,000 compounds, 2.8% hits; also: % of control where 0% means no effect; nearly all actives have a fitted effect of over 60% in size
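Huh7 cells stably carrying Rab9 promoter–luciferase reporter, plated 1500 cells/well, compound added after 2 h and incubated 24 h at 37 °C; luciferase luminescence then read after 10 min with detection reagent.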
ELG1 repair inh – qHTS screen for small molecules that inhibit ELG1-dependent DNA repair in human embryonic kidney (HEK293T) cells expressing luciferase-tagged ELG1. HEK293T ELG1-luciferase reporter, luminescence, 16 h; DNA damage induced by 5-fluorouridine. Potency, µM (doses to about 46.1 µM), without a hit: at the top dose activity change, negative = inhibition, usual class: inhibitors. 330,000 compounds, 2.3% hits; also: % is scaled to controls: 0 for no effect and ±100 for the full control effect; nearly all actives have a fitted effect of over 55% in size
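Step one: seed 2,000 cells per well. Step two: pin-transfer compound or DMSO alongside 5-fluorouridine. Step three: incubate 16 hr, 37 °C, 5% CO2. Step four: add ONE-Glo, wait 30 min, read luminescence.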
ELG1 genotox – qHTS screen for small molecules that induce genotoxicity in human embryonic kidney (HEK293T) cells expressing luciferase-tagged ELG1. 330,000 compounds, 1.3% hits. Potency, µM (top dose mostly 46 µM), for the others: at the top dose activity change, positive = activation, most hits filed as activators. HEK293T ELG1-luciferase reporter, luminescence, 16 h; also: % of control where 0% means no effect; nearly all actives have a fitted effect of over 60% in size
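Genotoxic stress is detected as increased luminescence from luciferase-tagged ELG1 in HEK293T cells, measured with ONE-Glo after a 16 hr treatment at 37 °C.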
SMN2 splice enh – qHTS Assay for Enhancers of SMN2 Splice Variant Expression; 210,000 compounds, 2.8% hits; AID 1458, 2008; HEK293 SMN2-luciferase splicing reporter, luminescence, 30-36 h; Potency, µM (highest dose often 46.1 µM), for the others: at the highest dose activity change, positive = activation, usual class: activators; also: % of control where 0% means no effect; nearly all actives have a fitted effect of over 55% in size
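HEK293 cells carry an SMN2 […]–luciferase reporter in which exon 7 inclusion puts luciferase in frame. Cells were plated 10-12 h before compound addition, then incubated 30-36 h at 37C. ONE-Glo luminescence was read; sodium butyrate at 4.5 mM final served as control.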
Numbers without * were called inactive; [ ] = dose if it differs, or a comment. Calls follow the shape of the dose curve; as a rule, active = well fitted curve in the direction sought with a large enough effect; inconclusive = small, poorly fitted or top-dose-only effect, or another doubt; inactive = no such curve, though single readings can be large; an effect the other way counts as inactive or inconclusive. Potency is read from the fitted curve at half-maximal effect.

`O=Cc1ccsc1B(O)O` gave SMN2 splice enh -3.1%.
`CCN(CC)c1ccc2cc(-c3nc(-c4cc(OC)c(OC)c(OC)c4)no3)c(=O)oc2c1` gave FLuc counter -5.8%.
For Cc1nc(N2CCCC2)ncc1C(=O)N1CCN(c2ccc(Cl)cc2)CC1 the results were FLuc counter 5.6%.
COc1cccc(NC(=O)CSc2ncc(S(=O)(=O)c3ccc(C)c(C)c3)c(=O)[nH]2)c1 was read as FLuc counter inconclusive and SMN2 splice enh -0.8%.
Screening O=C(CCCc1ccccc1)Nc1ccccn1 returned FLuc counter inconclusive, NPC1 prom act 12.6%, Rab9 promoter act 28.1%, ELG1 repair inh inconclusive, ELG1 genotox inconclusive and SMN2 splice enh 9.7%.
`Cc1c(C(=O)NC2CC(=O)N(c3ccc4c(c3)OCCO4)C2)cccc1[N+](=O)[O-]` (stereo not given) gave FLuc counter -0.5%, NPC1 prom act -1.4%, Rab9 promoter act -3.5%, ELG1 repair inh -22.3% and ELG1 genotox -2.8%.
`CN1C(=O)Cc2cc(S(=O)(=O)N3CCOCC3)ccc21` gave FLuc counter 4.6%, NPC1 prom act 1.3%, Rab9 promoter act -3.2%, ELG1 repair inh 20.7%, ELG1 genotox 3.0% and SMN2 splice enh -8.4%.
CCOC(=O)C1=C(c2ccccc2)NC(N)=NC1c1ccc(OCc2ccc(Cl)cc2)c(OC)c1 (stereo not given) was read as FLuc counter 13.5µM*, NPC1 prom act 0.6%, Rab9 promoter act 1.7%, ELG1 repair inh 14.9% and ELG1 genotox -5.1%.
Cc1nn(CCC(=O)NC(C)C)c(=O)c2nn(-c3ccccc3)c(C)c12 was read as FLuc counter -5.7%.
Screening CCOc1ccc(Nc2nc(NCC3CCCO3)c3ccccc3n2)cc1 (stereo not given) returned FLuc counter inconclusive, NPC1 prom act -33.3%, Rab9 promoter act -26.4%, ELG1 repair inh 7.3µM*, ELG1 genotox -6.8% and SMN2 splice enh -74.3%.
For COc1ccc(N/C=C\C(=O)c2ccc(C)cc2)cc1OC the results were FLuc counter 5.36µM*, NPC1 prom act inconclusive, Rab9 promoter act 3.55µM*, ELG1 repair inh inconclusive, ELG1 genotox inconclusive and SMN2 splice enh 19.4%.
`O=C(Nc1ccc(S(=O)(=O)NCC2CCCO2)cc1)c1cccc(F)c1` (stereo not given) gave FLuc counter 2.1%, NPC1 prom act 0.2%, Rab9 promoter act -3.5%, ELG1 repair inh inconclusive and ELG1 genotox -17.3%.
Screening CCOC(=O)c1cc(-c2ccccc2C)nn1Cc1cc(CC)no1 returned FLuc counter 16.9µM*, NPC1 prom act 17.3%, Rab9 promoter act 26.1%, ELG1 repair inh inconclusive and ELG1 genotox 7.1%.
Cc1ccc(-c2nnc(SCC(=O)N3CCCC3)o2)cc1 was read as FLuc counter 23.9µM*, NPC1 prom act inconclusive, Rab9 promoter act inconclusive, ELG1 repair inh inconclusive, ELG1 genotox inconclusive and SMN2 splice enh 14.1µM*.
`CC(C)N1CCN(Cc2ccc(C#CCCO)cc2)CC1CCO` (stereo not given) gave FLuc counter 0.7%, NPC1 prom act -0.1%, Rab9 promoter act 9.4%, ELG1 repair inh 1.3% and ELG1 genotox -0.3%.
`O=C(Nc1ncc(Cc2ccc(C(F)(F)F)cc2)s1)c1ccc(-c2cccc([N+](=O)[O-])c2)o1` gave FLuc counter 1.6%, NPC1 prom act -12.2%, Rab9 promoter act -10.3%, ELG1 repair inh 20.6µM*, ELG1 genotox -3.0% and SMN2 splice enh -59.9%.
Clc1ccc(OCc2nnc3n2CCCCC3)c(Cl)c1 was read as FLuc counter -13.2%, NPC1 prom act 17.2%, Rab9 promoter act 15.9%, ELG1 repair inh inconclusive and ELG1 genotox 6.0%.
For OCCNc1nc(Nc2ccccc2)nc2ccccc12 the results were FLuc counter inconclusive, NPC1 prom act -8.0%, Rab9 promoter act -3.0%, ELG1 repair inh -21.7%, ELG1 genotox -4.8% and SMN2 splice enh -34.4%.
Screening COc1ccc(-c2cn3ccc4ccccc4c3n2)cc1 returned FLuc counter 0.953µM*, NPC1 prom act inconclusive, Rab9 promoter act inconclusive, ELG1 repair inh inconclusive, ELG1 genotox 1.16µM* and SMN2 splice enh 3.16µM*.
`Cc1sc(NC(=O)CN2CCN(c3ccccn3)CC2)c(C#N)c1C` gave FLuc counter -1.2%, NPC1 prom act -4.2%, Rab9 promoter act 8.7%, ELG1 repair inh 11.6µM*, ELG1 genotox -1.6% and SMN2 splice enh -10.3%.
O=c1/c(=C/c2ccccn2)sc2nc3ccccc3n12 was read as FLuc counter 0.135µM*, NPC1 prom act inconclusive, Rab9 promoter act inconclusive, ELG1 repair inh inconclusive, ELG1 genotox 0.82µM* and SMN2 splice enh 12.6µM*.
Cc1ccc2c(c1)sc[n+]2Cc1ccccc1 was read as FLuc counter 5.36µM*, NPC1 prom act 25.9%, Rab9 promoter act 3.7%, ELG1 repair inh inconclusive, ELG1 genotox inconclusive and SMN2 splice enh 11.0%.
`CCn1c(N2CCN(S(=O)(=O)c3ccc(Cl)cc3)CC2)nc2ccccc21` gave FLuc counter -0.2%, NPC1 prom act -9.9%, Rab9 promoter act -4.9%, ELG1 repair inh 14.6µM*, ELG1 genotox -16.4% and SMN2 splice enh -43.3%.
CC(NC(=O)CCc1ccccc1)c1ccc2c(c1)OCO2 (stereo not given) was read as FLuc counter -3.1%, NPC1 prom act 1.3%, Rab9 promoter act -1.3%, ELG1 repair inh -2.9% and ELG1 genotox -2.2%.
For Cc1ccc(Cn2cc(C(=O)c3ccc(F)cc3)c(=O)c3cc4c(cc32)OCCO4)cc1 the results were FLuc counter -5.7%, NPC1 prom act -0.5%, Rab9 promoter act -4.9%, ELG1 repair inh 20.6µM*, ELG1 genotox -2.1% and SMN2 splice enh -0.1%.
COc1ccccc1-c1noc(-c2ccccc2C(=O)NCc2ccco2)n1 was read as FLuc counter 19µM*, NPC1 prom act -4.3%, Rab9 promoter act -4.2%, ELG1 repair inh inconclusive, ELG1 genotox -10.4% and SMN2 splice enh -8.1%.
Screening COc1ccc2c(c1)nc(SCC(=O)c1cccs1)n2C returned FLuc counter inconclusive, NPC1 prom act 23.7%, Rab9 promoter act -5.4%, ELG1 repair inh inconclusive, ELG1 genotox 3.6% and SMN2 splice enh 9.7%.
